ATXN viability: reduces viability in counter-screen for ATXN expression inhibitors; S2 cells (HEK-293 line with an ATXN2-luciferase reporter) viability, CellTiter-Fluor protease fluorescence, 24 h; Potency, µM (doses to about 56.7 µM), hits mostly cytotoxic; hit rate 0.49% among 400,000; AID 651635; further: nearly all actives have a fitted effect of over 40% in size
Nrf2 inh: inhibitors of Nrf2 signaling. A549 ARE-Fluc reporter, luciferase luminescence, 18-24 h. Potency, µM (titrated, usually from 46 µM), for inactives: top-dose activity change, negative = inhibition, most hits filed as inhibitors. hit rate 2.1% among 360,000; further: on the % scale 0 is the no-effect control and ±100 the full control effect; nearly all actives have a fitted effect of over 60% in size
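Two sequential reads on A549 ARE_Fluc cells exposed to compound for 18-24 h: a CellTiter-Fluor fluorescence read for viability, then a luciferase luminescence read for Nrf2/ARE activity.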
TGFb SMAD3 inh: blocks TGF-b signaling. HepG2 CAGA-GFP TGF-b/SMAD3 reporter, GFP fluorescence, 18 h; TGF-beta stimulated, 500 pg/mL final. Potency, µM (series often up to 46.1 µM), without a hit: at the highest dose activity, negative = inhibition, most hits filed as inhibitors. hit rate 1.2% among 410,000. AID 588855; further: on the % scale 0 is the no-effect control and ±100 the full control effect; nearly all actives have a fitted effect of over 65% in size
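GFP signal (ex488/em500-530) from TGF-beta-stimulated HEPG2 CAGA-GFP cells, 500 pg/mL final, 18 h at 37 degrees C in DMEM plus 1% FBS, normalized to unstimulated and DMSO-stimulated controls.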
ATXN2 expr inh: inhibitors of ATXN2 expression; HEK-293 ATXN2-luciferase reporter, luminescence, 24 h; Potency, µM (titrated, usually from 57 µM), for the others: at the top dose activity change, negative = inhibition, actives largely listed as inhibitors; hit rate 0.72% among 360,000; further: on the % scale 0 is the no-effect control and ±100 the full control effect; nearly all actives have a fitted effect of over 55% in size
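qHTS (up to 57 uM final) was run with 24 h compound exposure of reporter cells at 37 °C. Each well was multiplexed: SteadyGlo luminescence measured ATXN2-luciferase expression after a fluorogenic Gly-Phe-AFC viability readout (25 uM final).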
HepG2 tox: counter-screen for TGF-b inhibitors: cytotoxicity in HepG2 cells; HepG2 CAGA-GFP viability, ATP luminescence, 18 h; Potency, µM (titrated, usually from 46.1 µM), for the others: at the highest dose activity change, negative = cytotoxicity, usual class: cytotoxic; hit rate 0.76% among 410,000; AID 588856
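HepG2 CAGA-GFP cells (1000/well, DMEM with 1% FBS) received compound, then TGF-beta at 500 pg/mL final, and were incubated 18 hours at 37 degrees C. Viability was read by CellTiter-Glo luminescence. Media-only wells were set as complete cell-killing and DMSO as no toxicity.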
A549 viability: A549 cytotoxicity, counter-screen for Nrf2 inhibitors; AID 504648; Potency, µM (series often up to 46 µM), inactives show at the top dose activity change, negative = cytotoxicity, hits mostly inhibitors; hit rate 0.16% among 390,000; A549 ARE-Fluc cells, CellTiter-Fluor viability, 18-24 h; further: on the % scale 0 is the no-effect control and ±100 the full control effect
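A549 ARE_Fluc cells in 5% FBS OPTI-MEM were exposed to compounds in concentration-response for 18-24 h at 37 deg C. Viability was read by CellTiter-Fluor fluorescence (Ex 405/Em 525) after 30 min, before the luciferase read.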
* hit, by the source's call; i = inactive; ? = inconclusive; nt = no result given; [ ] = another dose, or the depositor's remark. A selection: hits, their analogues and other compounds. The true share with any hit is near 3.8%. The call rests on the fitted dose curve; in most records, active means well fitted curve in the direction sought with a large enough effect; inconclusive means small, poorly fitted or top-dose-only effect, or another doubt; inactive means no such curve, though single readings can be large; an effect the other way counts as inactive or inconclusive. Potency means the concentration at half of the fitted maximal effect.

SMILES | ATXN viability | Nrf2 inh | TGFb SMAD3 inh | ATXN2 expr inh | HepG2 tox | A549 viability
CCC1CSC(Nc2ccc(C(=O)/C=C/c3cccc(C)c3)cc2)=N1 (stereo not given) | i | 23µM* | 18µM* | -20% | -101% | -18%
Brc1cccc(-c2nn(-c3ccccc3)c3c2cnc2cc4c(cc23)OCO4)c1 | i | 14% | 0% | 6% | -4% | 1%
Cc1cc(Cl)c(S(=O)(=O)N2CCN(c3ccc(F)cc3)CC2)cc1OCC(N)=O | i | ? | ? | -19% | -9% | -5%
C=C(C)CSc1nc2c(c(=O)[nH]c(=O)n2C)n1Cc1ccccc1 | i | 5.8µM* | 0% | -22% | -12% | 6%
C=CC(=O)Oc1ccc(N2Cc3ccccc3C2=O)cc1 | 32µM* | ? | ? | nt | -42% | -4%
Cc1cccc(C)c1NC(=O)CSc1ncnc2[nH]ncc12 | i | -11% | -12% | 2% | 12% | 0%
O=C(NCC(c1ccco1)N1CCCCC1)c1ccc(NS(=O)(=O)c2ccc(F)cc2)cc1 (stereo not given) | i | 2% | -6% | -12% | -20% | -9%
CC(C)Cn1c(SCC(=O)NC(=O)NC2CCCC2)nc2ccccc21 | i | 18µM* | ? | -11% | -44% | ?
COc1ccc2ccccc2c1/C=N/NC(=O)c1ccc(C)nc1 | i | 1% | -10% | nt | -15% | 3%
COc1cc(/C=C/c2[nH]c(=O)[nH]c(=O)c2[N+](=O)[O-])cc([N+](=O)[O-])c1O | ? | 3% | -3% | nt | -7% | 16µM*
CCc1ccc2oc(-c3ccc(NC(=O)c4cccc(Cl)c4Cl)cc3)nc2c1 | ? | 8.2µM* | -24% | -14% | -35% | -1%
COc1ccc(S(=O)(=O)NNC(=O)Nc2ccc(F)cc2F)c(OC)c1 | i | -1% | 9% | -3% | 20% | 1%
CCOc1ccc(-n2c(C)cc(C(=O)CCl)c2C)cc1 | nt | -26% | 13µM* | 24µM* | -96% | -29%
CC(C)Oc1ccc(CNC(=O)c2cc(S(=O)(=O)N3CCOCC3)cn2C)cc1 | i | -14% | 11% | -10% | 16% | 2%
Cc1ccc(-n2[nH]c(C)c(/C=N/c3ccccn3)c2=O)cc1 | i | 2% | -15% | 8% | 10µM* | 2%
O=C(CSc1nnc2scc(-c3ccccc3)n12)Nc1nsc(-c2ccc(Cl)cc2)n1 | i | ? | 3% | -21% | -30% | -13%
CCOC(=O)/C(C#N)=C/C1=C(N2CCOCC2)CC(C)(C)OC1 | i | 4% | 1% | 1% | -4% | -16%
COc1cc(OC)c(OC)cc1/C=C1\CC(C)C/C(=C\c2cc(OC)c(OC)cc2OC)C1=O (stereo not given) | ? | ? | ? | 13µM* | 11µM* | ?
CCOc1ccc(S(=O)(=O)/N=C(/Nc2ccc(C)c(S(=O)(=O)N3CCOCC3)c2)c2ccccc2)cc1 | i | ? | -22% | -10% | -9% | -16%
OC(c1cc(F)cc(Cl)c1)c1ncc(-c2ccc3ccccc3c2)[nH]1 (stereo not given) | ? | nt | 18µM* | -36% | -106% | nt
COc1ccc(N2CCN(C(=O)c3ccc(N(C)S(=O)(=O)c4ccc(C)cc4)cc3)CC2)cc1 | ? | 18µM* | -10% | -49% | 2% | -10%
COc1ccc(NC(=O)Cn2c(=O)nc(-c3ccccc3)c3ccccc32)cc1OC | nt | nt | 3% | nt | 10% | 0%

Assay outcomes as filed in PubChem.
